# A selection: hits, their analogues and other compounds. The true share with any hit is near 7.4%.
# KinaseGlo FLuc: counter-screen: inhibitors of Kinase-Glo firefly luciferase. Q27757. Kinase-Glo luciferase, ATP luminescence, 8 min. 0.28% of 200,000 active. AID 1379. Potency, µM (titrated, usually from 38.3 µM), most hits filed as inhibitors; note: nearly all actives have a fitted effect of over 60% in size
#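 Kinase-Glo luciferase light output from ATP and luciferin was measured with 10 uM ATP, within the enzyme's linear range. Buffer: 50 mM imidazole pH 7.2, 50 mM KCl, 7 mM MgCl2, 0.01% Tween 20, 0.05% BSA; luminescence read after 8 min at ambient temperature.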
# ELG1 genotox: induces genotoxicity in HEK293T cells with luciferase-tagged ELG1 | 1.3% of 330,000 active | HEK293T ELG1-luciferase reporter, luminescence, 16 h | AID 504466 | Potency, µM (top dose mostly 46 µM), usual class: activators; note: nearly all actives have a fitted effect of over 60% in size
#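 Cells (2,000/well) expressing the ELG1-luciferase fusion are dosed by pin tool and kept 16 hr at 37 °C, 5% CO2. Signal comes from ONE-Glo luciferase reagent after 30 min at room temperature.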
# FLuc modulator: firefly luciferase modulation, counter-screen for miR-21 project; purified FLuc, Km substrates, luminescence inhibition; Potency, µM (doses to about 57.5 µM), usual class: inhibitors; 6.9% of 360,000 active; AID 588342; note: nearly all actives have a fitted effect of over 55% in size
# Target sequence (P08659 whole entry, looked up): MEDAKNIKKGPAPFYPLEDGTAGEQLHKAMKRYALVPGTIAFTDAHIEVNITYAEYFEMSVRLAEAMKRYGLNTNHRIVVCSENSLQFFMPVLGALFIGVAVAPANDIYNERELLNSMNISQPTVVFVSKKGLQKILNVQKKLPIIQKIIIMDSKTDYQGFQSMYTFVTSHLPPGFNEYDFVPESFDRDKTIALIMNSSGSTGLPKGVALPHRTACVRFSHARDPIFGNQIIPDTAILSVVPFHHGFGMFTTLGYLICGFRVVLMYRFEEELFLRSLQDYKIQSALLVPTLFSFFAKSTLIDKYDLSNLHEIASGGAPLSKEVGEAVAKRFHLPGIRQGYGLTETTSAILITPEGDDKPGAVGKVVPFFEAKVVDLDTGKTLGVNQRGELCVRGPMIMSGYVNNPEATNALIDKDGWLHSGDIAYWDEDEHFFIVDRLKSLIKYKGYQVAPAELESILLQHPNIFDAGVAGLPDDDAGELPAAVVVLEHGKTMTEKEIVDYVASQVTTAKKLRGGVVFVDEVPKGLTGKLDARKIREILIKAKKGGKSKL
#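 Purified P. pyralis luciferase (10nM final) with 10uM D-luciferin and 10uM ATP (Km levels) in 50mM Tris acetate pH 7.5, 10mM Mg acetate, 0.01% Tween-20, 0.05% BSA; qHTS 6-point titration, ~60 µM downward; luminescence read.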
# Rab9 prom act: activates the Rab9 promoter. 2.8% of 320,000 active. Huh7 Rab9 promoter-luciferase reporter, luminescence, 24 h. Potency, µM (series often up to 9.22 µM), usual class: activators; note: nearly all actives have a fitted effect of over 60% in size
#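 Cell-based reporter: Huh7 stable for Rab9 promoter-driven luciferase, plated in reduced-serum medium with 10% FBS at 1500 cells/well, compound-treated 24 h at 37 °C, luminescence read after 10 min reagent.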
# SMN2 splice up: SMN2 splice variant enhancement; HEK293 SMN2-luciferase splicing reporter, luminescence, 30-36 h; Potency, µM (top dose mostly 46.1 µM), usual class: activators; 2.8% of 210,000 active; AID 1458; note: nearly all actives have a fitted effect of over 55% in size
#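 HEK293 cells carry an SMN2 […]–luciferase reporter in which exon 7 inclusion puts luciferase in frame. Cells were plated 10-12 h before compound addition, then incubated 30-36 h at 37C. ONE-Glo luminescence was read; sodium butyrate at 4.5 mM final served as control.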
# NPC1 promoter act: activates the NPC1 promoter. Huh7 NPC1 promoter luciferase reporter, 24 h. Potency, µM (doses to about 9.22 µM), hits mostly activators. 2.4% of 320,000 active. AID 485313; note: nearly all actives have a fitted effect of over 60% in size
#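 Compounds in DMSO were transferred onto Huh7 NPC1-luciferase reporter cells pre-incubated 2 h; after 24 h at 37 °C, Amplite reagent was dispensed and luminescence recorded 10 min later.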
# Hits are given with their value; n = inactive; u = inconclusive; x = not tested or not shown; [ ] = dose if it differs, or a comment. Calls come from the whole dose curve; as a rule, active = well fitted curve in the direction sought with a large enough effect; inconclusive = small, poorly fitted or top-dose-only effect, or another doubt; inactive = no such curve, though single readings can be large; an effect the other way counts as inactive or inconclusive.
SMILES,KinaseGlo FLuc,ELG1 genotox,FLuc modulator,Rab9 prom act,SMN2 splice up,NPC1 promoter act
COc1ccc2c(c1OC)C(=O)N1c3ccccc3COC21 (centres undefined),n,u,3.38µM,1.78µM,14.1µM,3.55µM
O=C(O)c1ccc(NNC(=S)Nc2cc(C(F)(F)F)ccc2Cl)cc1,x,18µM,24µM,n,x,n
CN(C)C(=O)c1ccc(NC(=O)CSc2nnc(-c3cccs3)n2N)cc1,x,n,n,n,x,n
CC(C)(C)c1ccc(C(=O)N/N=C/c2ccccn2)cc1,x,u,9.5µM,n,x,n
Cc1cccc(NC(=O)CCCc2ccccc2)c1,x,u,17µM,u,x,u
CC(=O)Nc1ccc(Nc2nc(C)nc3c2oc2ccccc23)cc1,n,n,n,n,x,n
O=C(Nc1ccc2c(c1)OCO2)c1cc(-c2ccccc2Cl)on1,x,9.2µM,5.36µM,1.58µM,x,2.51µM
Cn1c(COc2ccccc2Br)nc2ccccc21,x,10.3µM,6.75µM,u,x,2.51µM
CCOC(=O)c1ccc(N/C=C/C(=O)c2ccc(OC)cc2)cc1,n,n,n,n,n,n
CCSc1nnc(NC(=O)Cc2ccc(OC)cc2)s1,n,n,n,n,n,n
Cc1occc1C(=O)Nc1cc(C(F)(F)F)ccc1Cl,n,n,n,n,25µM,n
C[C@@]1(C(NC(=O)c2ccccc2)c2ccc(-c3ccccc3)cc2)C[C@H]1C1CCCCC1 (some centres undefined),n,x,x,x,n,x
O=C(c1ccccc1)c1coc2c1C(=O)c1ccccc1C2=O,n,n,27µM,n,n,n
Cc1ccc(CN2CCCn3nc(C(=O)NCCc4ccc(Cl)cc4)cc3C2=O)cc1,x,x,n,x,x,x
CCN1CCN(Cc2ccc(NC(=O)c3ccc(C)c(NC(=O)c4ccc5n[nH]nc5c4)c3)cc2C(F)(F)F)CC1,x,n,19µM,n,x,n
COCCCn1c(C(=O)NCCN2CCOCC2)cc2c(=O)n3ccccc3nc21,x,n,2.7µM,n,x,n
CCCc1nc2ccccc2c(=O)n1/N=C/c1ccc(O)cc1,n,n,n,u,n,n
NC(=S)NCCCC(N)C(=O)O (centres undefined),n,x,x,x,n,x
Cc1ccc(OCC(=O)Nc2ccc(NC(=O)c3ccco3)cc2)c(C)c1,x,n,n,n,x,n
Cc1cccc(-n2c(C)nc3c(cnn3-c3ccc(F)cc3)c2=O)c1,n,n,n,n,n,n
COc1ccccc1NS(=O)(=O)c1cccc(C(=O)NCC(c2ccco2)N(C)C)c1 (centres undefined),x,n,n,n,x,n
COc1ccc(/C=C(\C#N)C(=O)Nc2ccccn2)cc1,x,u,2.13µM,n,x,n
COc1ccccc1NC(=S)NC1CCCCCC1,x,n,u,n,x,n
Cc1ccc(NC(=O)c2ccc(Cl)c(NC(=O)c3cccs3)c2)cc1,x,n,11µM,n,x,n
COc1cccc(-c2noc(C3CCCN(C(=O)c4cccc(F)c4)C3)n2)c1 (centres undefined),x,n,n,n,x,n
SMILES,KinaseGlo FLuc,ELG1 genotox,FLuc modulator,Rab9 prom act,SMN2 splice up,NPC1 promoter act
COc1ccc2cc(-c3ccccc3)ncc2c1,x,2.9µM,0.54µM,0.45µM,x,0.56µM
O=C(CSc1n[nH]c(-c2ccccc2)n1)NCCc1ccccc1,x,x,n,x,x,x
COc1cc(OC)c(NC(=O)CC(C)S(=O)(=O)c2ccc3c(c2)NC(=O)CO3)cc1Cl (centres undefined),x,x,n,x,x,x
CN(C(=O)C(C)(C)C)C1c2c(ccc3ccccc23)OCC1CO (centres undefined),x,n,n,n,x,n
Cc1cccc(OCC(=O)Nc2cccc(-c3nnc(-c4ccccc4)o3)c2)c1C,n,n,n,n,10µM,u
COc1ccc(/C=N/NS(C)(=O)=O)c(OC)c1,n,n,n,n,n,n
Cc1cc(=O)oc2c(C)c(OCC(=O)c3ccccc3)ccc12,x,n,n,n,x,n
O=C(Nc1ccc2ccccc2c1)c1cccnc1,n,u,9.5µM,1.4µM,u,4µM
CCN(CC)C(=O)CSc1nc(-c2ccccc2)cc(-c2ccc(OC)cc2)c1C#N,x,x,16.9µM,x,n,x
CCOc1ccc(N(CC(=O)NCc2ccccc2C)S(C)(=O)=O)cc1,x,u,13.5µM,u,x,3.16µM
Cc1cccc(OCCN2C(=O)c3ccccc3C2=O)c1,n,u,23.9µM,3.55µM,n,n
CCCc1ccc(-c2ccc(C(=O)Oc3ccc(OCC)cc3)cc2)nc1,x,x,n,x,n,x
O=C(c1cc(C2CC2)nn1-c1ccccc1)N1CCN(S(=O)(=O)c2c(F)cccc2F)CC1,x,n,n,n,x,n
COc1ccc(CNC(=O)c2cccnc2Sc2ccc(Cl)cc2)cc1,n,n,n,n,n,n
COc1ccc2nc(NC(=O)CNS(=O)(=O)c3cccs3)sc2c1,n,n,u,n,n,n
O=C(Nc1nc(-c2ccccn2)cs1)c1ccc(Cl)s1,n,n,17µM,n,n,n
Nc1ccccc1C(=O)Nc1ccc(Cl)cc1Cl,x,u,11µM,2.5µM,x,u
CC(O)c1cccc(NC(=O)CCCc2ccccc2)c1 (centres undefined),n,n,n,n,x,n
Cc1ccc(C(=O)Cn2cnc3ccccc3c2=O)cc1,n,u,21.3µM,2.51µM,11.2µM,u
CCOc1cc2[nH]c(=O)n(CCCC(=O)N3CCN(c4ccc(OC)cc4)CC3)c(=O)c2cc1OCC,x,x,n,x,x,x
COc1ccccc1NC(=O)Nc1ccc2c(c1)CCC2,x,13µM,3µM,2.5µM,x,2.5µM
COc1ccc(-c2nc3cc(C)ccn3c2NCc2ccc3c(c2)OCO3)cc1,n,n,17µM,u,x,n
CCn1c(C(=O)NCc2ccccc2Br)cc2oc3ccccc3c21,x,x,n,x,4.5µM,x
O=C(Cc1c(F)cccc1Cl)NNC(=O)c1cccs1,x,n,x,x,x,x
CC(C)CC(=O)Nc1ccc(Nc2ccccc2)cc1,n,n,19µM,n,n,n
SMILES,KinaseGlo FLuc,ELG1 genotox,FLuc modulator,Rab9 prom act,SMN2 splice up,NPC1 promoter act
O=S(=O)(N/N=C\c1ccc(-c2ccccc2Cl)o1)c1ccccc1,n,n,n,n,n,n
Cc1ccc(-n2ncc3c(=O)n(CC(=O)N4CCCCCC4)cnc32)cc1,n,n,17µM,n,n,n
O=C(CSc1ccccn1)Nc1ccc2c(c1)CCC2,x,u,12µM,u,x,n
O=C(Cn1c(=O)c(C(F)(F)F)nc2ccccc21)Nc1ccc(Br)cc1F,x,x,n,x,x,x
Cc1c(C(C)(C)C)sc(=NC(=O)c2ccccc2O)n1C,x,u,0.95µM,1µM,x,2.8µM
COC(=O)C(C)Nc1cccc(Br)c1 (centres undefined),x,n,n,n,x,n
c1ccc2c[n+](Cc3ccnc4ccccc34)ccc2c1,n[7.66 µM],x,x,x,n[9.22 µM],x
COc1ccc2c(c1)cc(C(=O)N/N=C/c1c(O)c(C(=O)O)cc3ccccc13)n2C,x,n,2.4µM,n,x,n
